Mtb MenB inh: Mtb MenB enzyme inhibition; P9WNP5; MenB enzyme assay, absorbance read-out; inhibition, % (test concentration not listed); actives 0.43% (n = 100,000); AID 540299; in the data active = inhibition above about 21%, passing the limit was not always enough
Mtb MbtI inh: blocks the Mycobacterium tuberculosis siderophore enzyme MbtI; P9WFX0; purified MbtI enzyme, fluorescence intensity read-out; inhibition, % (no concentration beside the values); actives 0.89% (n = 100,000); in the data active = inhibition mostly above about 56%, no sharp cut-off; inactive = mostly below about 77%
PV pol inh: poliovirus RNA polymerase inhibition. poliovirus polymerase elongation, fluorescence polarization; active compounds read low. % elongation, % (compound at 16.7 µg/mL). actives 0.66% (n = 150,000). AID 588519; in the data active = % elongation below about 90%
Target sequence (P03300 1749-2209 limits assumed): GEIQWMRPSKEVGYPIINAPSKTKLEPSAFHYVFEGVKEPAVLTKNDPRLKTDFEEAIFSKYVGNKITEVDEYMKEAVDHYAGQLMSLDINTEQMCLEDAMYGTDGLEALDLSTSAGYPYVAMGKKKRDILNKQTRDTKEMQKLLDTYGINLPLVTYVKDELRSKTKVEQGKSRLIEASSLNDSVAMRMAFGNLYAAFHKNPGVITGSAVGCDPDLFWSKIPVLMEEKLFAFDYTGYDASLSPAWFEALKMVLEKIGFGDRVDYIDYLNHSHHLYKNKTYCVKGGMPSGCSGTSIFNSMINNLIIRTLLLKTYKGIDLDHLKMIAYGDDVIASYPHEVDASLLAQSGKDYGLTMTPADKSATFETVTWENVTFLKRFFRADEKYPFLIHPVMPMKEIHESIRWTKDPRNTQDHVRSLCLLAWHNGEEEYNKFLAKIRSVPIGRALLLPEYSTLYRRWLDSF
Active calls of the source: *; . = not tested or not shown. Only some compounds are listed: those with a hit (about 1.4% of all), similar ones and a draw of the others.

SMILES | Mtb MenB inh | Mtb MbtI inh | PV pol inh
COc1cc(CN2CCc3nc(N4CCN(c5ccccn5)CC4)ncc3C2)cc(OC)c1OC | . | . | 102.0
O=C(O)C1CSC2(CCN(Cc3ccccc3)CC2)N1 (stereo not given) | 37.7* | -3.4 | 99.0
Cc1cccc(NC(=O)CN(CC2CCCO2)C(=O)c2cc(-c3ccco3)nc3ccccc23)c1C (stereo not given) | -6.6 | 102.9 | 1.0*
Cc1ccc(-c2n[nH]c(=S)n2C)cc1 | 0.6 | 72.9 | 101.0
O=c1[nH]c(-c2ccccc2O)nc2sc3c(c12)CCCC3 | -4.3 | . | 89.0*
Cc1cc(C(F)(F)F)c(C#N)c(=S)[nH]1 | -33.2 | 80.9 | 104.0
CC(=O)Nc1sc(C)c(C)c1C(=O)O | . | 16.4 | 99.0
CC(=O)N1CCSc2cc(S(=O)(=O)NCc3ccccc3)ccc21 | -2.5 | -4.6 | 103.0
COC(=O)c1ccc(C(=O)OC)c(NC(=O)c2cc3nc(-c4ccc(C)cc4)cc(C(F)(F)F)n3n2)c1 | . | . | 104.0
CCN(CC)CCNC(=O)c1ccc2c(=O)n3nc(Nc4ccccc4)sc3nc2c1 | . | . | 81.0*
FC(F)Oc1ccc(Cl)c2ccccc12 | -6.5 | -4.0 | 100.0
CCc1cc(=O)oc2cc(O)cc(O)c12 | 47.4* | -50.5 | 98.0
Cc1c(-c2nnc(Nc3ccccc3)s2)sc2nc3n(c(=O)c12)CCC3 | -9.5 | -10.8 | .
CN(Cc1ccccc1)C(=O)c1ccc2c(c1)S(=O)(=O)N=C1CCCCCN12 | -22.0 | -2.5 | 100.0
S=c1n(CN2CCOCC2)c2ccccc2n1-c1ccccc1 | -6.9 | 99.0* | 72.0*
CCCn1c(SC(C(=O)c2ccccc2)c2ccccc2)n[nH]c1=O (stereo not given) | -19.5 | -7.4 | 105.0
O=C(CCC(=O)c1ccc(Cl)cc1)OC1CCCCC1=O (stereo not given) | -14.4 | -11.6 | 66.0*
CSc1nc(NC(C)C)nc(N(C)C(N)=O)n1 | 20.7 | 16.5 | 102.0
CCOC(=O)C1=C(C)NC(C)=C(C(=O)OC)C1c1cccc([N+](=O)[O-])c1 (stereo not given) | -3.1 | -4.5 | 100.0
Cc1ccc(Cl)cc1NC(=O)c1oc2c(c1C)-c1[nH]ncc1CC2 | . | . | 78.0*
COc1ccc(C(=O)Nc2cc3cc(Cl)ccc3oc2=O)cc1OC | . | . | 104.0
CC(C)(C)C1=Nn2c(nnc2-c2ccccc2)SC1 | -1.0 | 64.5* | 93.0
Cc1cc(NC(=O)C(CC(C)C)NC(=O)C2CCC(C)CC2)ccc1Br (stereo not given) | 6.5 | -7.5 | 102.0
Cc1cc(C(=O)CSc2nncn2C)c(C)n1-c1ncn[nH]1 | -23.6 | -1.7 | 101.0
O=C(Nc1ccc2c(c1)OCO2)c1cnn2c(C(F)(F)F)cc(-c3ccco3)nc12 | -16.8 | -7.0 | 99.0
SMILES | Mtb MenB inh | Mtb MbtI inh | PV pol inh
O=C1NN(c2ccc(Cl)c(Cl)c2)C(=O)/C1=C/C=C/c1ccco1 | -21.0 | 2.1 | 101.0
O=C1Cc2ccccc2C(=O)N1Cc1ccc2c(c1)OCO2 | . | -4.3 | 75.0*
NCCc1ccccn1 | -30.2 | -5.3 | 100.0
CC(=O)C1=C(c2ccc(Cl)c(Cl)c2)N(C(C)=O)n2c(C)nnc2S1 | . | . | 89.0
O=C(CSc1nc2ccccc2o1)NN=C1CCCC1 | -29.8 | -0.1 | 106.0
O=c1[nH]c2ccccc2c(O)c1Br | 9.1 | 40.0 | 100.0
Cc1cc(-c2ccc(C(C)C)c(S(=O)(=O)N3CCN(c4ccccc4F)CC3)c2)on1 | -20.0 | -8.8 | 101.0
O=C(Nc1ccccc1)Nc1ccc2c(c1)C(=O)OC2 | -18.1 | 6.0 | 102.0
COc1ccc(CN2COc3ccc4c(oc(=O)c5ccccc54)c3C2)cc1OC | . | . | 100.0
COc1ccc(-c2onc(C)c2C)cc1S(=O)(=O)NC1CCN(Cc2ccccc2)CC1 | -23.9 | 21.6 | 102.0
Cc1c(C(=O)Nc2cccc(F)c2)sc2nc(-c3cc4ccccc4oc3=O)[nH]c(=O)c12 | . | . | 64.0*
O=C(N/N=C/c1ccc(OC(=O)c2ccco2)cc1)c1ccccn1 | -6.9 | -15.1 | 102.0
CCN(CC)Cn1c(=O)sc2ccccc21 | -34.6 | 27.3 | 103.0
CC(C)NC(=O)Cn1ncc2c3ccccc3n(Cc3ccc(F)cc3)c2c1=O | -32.0 | -1.9 | 106.0
Cc1ccccc1N1C(=O)C(O)C(O)C1=O (stereo not given) | . | -6.4 | .
COc1ccc(Cc2nn3c(Cn4cnc5ccccc54)nnc3s2)cc1 | -40.4 | 99.0* | 100.0
O=C(NC1CCSC1=O)c1ccc(Br)cc1 (stereo not given) | -15.7 | -19.9 | 102.0
O=C(N/N=C/c1ccc(O)cc1)Nc1cccc2nsnc12 | 37.1* | 6.0 | 103.0
C1CCC(N2CCC(N3CCCCC3)CC2)CC1 | -11.6 | -5.0 | 98.0
CCOc1ccccc1C(=S)N1CCOCC1 | -5.9 | 73.8* | 100.0
O=C(COc1ccccc1O)Nc1ccccc1Br | . | -7.9 | 100.0
CCCCNC(=O)CCC(=O)NNc1nc2ccccc2c2nc(C)nn12 | . | . | 81.0*
COCCCNC(=O)CCC(=O)NNc1nc2ccccc2c2nc(C)nn12 | . | . | 24.0*
CN(C)S(=O)(=O)c1ccc(C(=O)Oc2cc(=O)[nH]c3ccccc23)cc1 | -42.0 | -152.0 | 89.0*
C=CCN1C(=O)/C(=C\c2ccc(OC(=O)c3ccco3)c(OC)c2)SC1=S | -37.3 | -9.3 | 105.0
SMILES | Mtb MenB inh | Mtb MbtI inh | PV pol inh
CC(C(=O)N1CCCC1)N1CCN(c2ccc(F)cc2)CC1 (stereo not given) | 40.5* | -4.3 | 98.0
CN(CC(=O)O)Cc1cccnc1 | 26.2* | -4.5 | 99.0
COc1cccc(/C(O)=C/c2nc3ccc(C(F)(F)F)cc3[nH]c2=O)c1 | -9.2 | -4.1 | 107.0
O=C1N=C(c2ccccc2)S/C1=C\c1cccs1 | -84.8 | 99.9* | 97.0
O=C1CC(CSc2ccc(Cl)cc2)=NN1c1nc2ccccc2s1 | -49.6 | -6.0 | 103.0
N=C1CNc2ccccc2C(=O)O1 | -8.3 | 88.5 | 100.0
CCOc1ccc(N2CC(C(=O)NC3CC(C)(C)NC(C)(C)C3)CC2=O)cc1 (stereo not given) | -35.5 | -1.3 | 100.0
Cn1nnnc1SCC(=O)N1c2ccccc2Sc2ccccc21 | -24.0 | -8.9 | 104.0
COC(=O)Cn1c(C(=O)OC)cc2c1ccn2-c1ccc(F)cc1 | 8.3 | 89.2 | 101.0
Cc1ccc2ccc(S(=O)(=O)N3CCCCC3)cc2c1 | -34.6 | 11.7 | 98.0
COc1cc(OC)cc(C(=O)Nc2ccccn2)c1 | 2.6 | . | 105.0
CN(C)S(=O)(=O)c1cccc(-c2nnc3n2N=C(c2cccs2)CS3)c1 | -51.9 | 97.3* | 76.0*
C=CCC(O)(CN)CC=C | 32.2* | 0.6 | 103.0
CN1CCN(NC(=O)COc2ccc(-c3ccccc3)cc2)CC1 | -5.6 | -2.0 | 101.0
c1cc2c(cc1CNc1ccc(N3CCCC3)cc1)OCO2 | -37.1 | 42.7 | 105.0
Cc1ccc2nc(CN)[nH]c2c1 | 10.0 | 2.2 | 103.0
